# The supplement of paper PMC10037445
# Over roughly 2,900 compounds, “NF-kB SEAP reporter activity, fold change vs agonist alone” has its median near 0.99; the highest 2% begin near 2.6. This excerpt belongs to a sample that is enriched for the highest values.
# Columns and labels:
# RAW-Dual [1] = assay: NF-kB SEAP reporter activity, fold change vs agonist alone; higher = enhanced NF-kB activity; conditions: cytotoxicity flag (confluency mask): not cytotoxic
# In short: (§1)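 Library stock was pin-tooled at 50 nL into 384-well plates of RAW-Dual macrophages (50,000 cells/well, DMEM), followed 1 h later by a PRR agonist, and the cells were kept at 37 °C, 5% CO2. Supernatant collected after 20 hours was read for IRF by QuantiLuc luminescence and for NF-κB by QuantiBlue absorbance at 620 nm. Reporter activity is fold change over agonist-alone wells, and a well counted as cytotoxic when its IncuCyte confluency was below 70% of agonist controls in both mask sets.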
# RAW-Dual [2] = assay: NF-kB SEAP reporter activity, fold change vs agonist alone; cytotoxicity flag (confluency mask): not cytotoxic; higher = enhanced NF-kB activity
# In short: as §1
# [3] = library stock concentration (final ~1000-fold dilution): 10 mM, agonist: Imiquimod (TLR7) […]
# [4] = library stock concentration (final ~1000-fold dilution): 10 mM, agonist: MPLA (TLR4) […]
# [5] = agonist: ODN 1826 (TLR9) 0.5 ug/mL
# [6] = agonist: Pam2CSK4 (TLR2/6) 0.1 ug/mL
# [7] = agonist: Pam3CSK4 (TLR2/1) 0.1 ug/mL
smiles,measurement,setting,value
COC1=CC(c2cc3ccccc3[nH]2)=N/C1=C\c1[nH]c(C)cc1C.CS(=O)(=O)O,NF-kB SEAP reporter activity,RAW-Dual [1]; [3],1.4
same,NF-kB SEAP reporter activity,RAW-Dual [1]; [4],2.78
CCOC(=O)COc1ccc(/C=C2\SC(=S)NC2=O)cc1OC,NF-kB SEAP reporter activity,RAW-Dual [1]; [3],0.985
same,NF-kB SEAP reporter activity,RAW-Dual [1]; [4],1.1
CCOC(=O)COc1ccc(/C=C2\SC(=S)NC2=O)cc1OC (library stock concentration (final ~1000-fold dilution): 10 mM),NF-kB SEAP reporter activity,RAW-Dual [2]; agonist: LPS (TLR4) 0.1 ug/mL,1.04
same,NF-kB SEAP reporter activity,RAW-Dual [2]; [5],0.889
same,NF-kB SEAP reporter activity,RAW-Dual [2]; [6],0.889
same,NF-kB SEAP reporter activity,RAW-Dual [2]; [7],1.1
CCOC(=O)C1=CCCCC1S(=O)(=O)Nc1ccc(F)cc1Cl (stereo unspecified),NF-kB SEAP reporter activity,"RAW-Dual [1]; library stock concentration (final ~1000-fold dilution): .1 mM, agonist: Imiquimod (TLR7) […]",1.2
same,NF-kB SEAP reporter activity,"RAW-Dual [1]; library stock concentration (final ~1000-fold dilution): .1 mM, agonist: MPLA (TLR4) […]",0.252
CCOC(=O)C1=CCCCC1S(=O)(=O)Nc1ccc(F)cc1Cl (stereo unspecified) (library stock concentration (final ~1000-fold dilution): .1 mM),NF-kB SEAP reporter activity,RAW-Dual [2]; agonist: LPS (TLR4) 0.1 ug/mL,0.288
same,NF-kB SEAP reporter activity,RAW-Dual [2]; [5],1.09
same,NF-kB SEAP reporter activity,RAW-Dual [2]; [6],1.36
same,NF-kB SEAP reporter activity,RAW-Dual [2]; [7],1.39
N=C(N)c1ccc(OCCCCCOc2ccc(C(=N)N)cc2)cc1.O=S(=O)(O)CCO.O=S(=O)(O)CCO,NF-kB SEAP reporter activity,RAW-Dual [1]; [3],1.39
same,NF-kB SEAP reporter activity,RAW-Dual [1]; [4],1.89
N=C(N)c1ccc(OCCCCCOc2ccc(C(=N)N)cc2)cc1.O=S(=O)(O)CCO.O=S(=O)(O)CCO (library stock concentration (final ~1000-fold dilution): 10 mM),NF-kB SEAP reporter activity,RAW-Dual [2]; agonist: LPS (TLR4) 0.1 ug/mL,3.88
same,NF-kB SEAP reporter activity,RAW-Dual [2]; [5],1.22
same,NF-kB SEAP reporter activity,RAW-Dual [2]; [6],0.758
same,NF-kB SEAP reporter activity,RAW-Dual [2]; [7],1.06
NC(=O)c1ccc(OCCCN2CC3CCCC3C2)cc1 (stereo unspecified) (library stock concentration (final ~1000-fold dilution): 10 mM),NF-kB SEAP reporter activity,RAW-Dual [2]; agonist: LPS (TLR4) 0.1 ug/mL,0.976
same,NF-kB SEAP reporter activity,RAW-Dual [2]; [5],0.696
same,NF-kB SEAP reporter activity,RAW-Dual [2]; [6],0.926
same,NF-kB SEAP reporter activity,RAW-Dual [2]; [7],1.14
NC(=O)c1ccc(OCCCN2CC3CCCC3C2)cc1 (stereo unspecified),NF-kB SEAP reporter activity,RAW-Dual [1]; [3],0.844
same,NF-kB SEAP reporter activity,RAW-Dual [1]; [4],1.05
CS(=O)(=O)O.CS(=O)(=O)O.N=C(N)Nc1ccc(C(=O)Oc2ccc3cc(C(=N)N)ccc3c2)cc1 (library stock concentration (final ~1000-fold dilution): 10 mM),NF-kB SEAP reporter activity,RAW-Dual [2]; agonist: LPS (TLR4) 0.1 ug/mL,1.08
same,NF-kB SEAP reporter activity,RAW-Dual [2]; [5],1.05
same,NF-kB SEAP reporter activity,RAW-Dual [2]; [6],1.02
same,NF-kB SEAP reporter activity,RAW-Dual [2]; [7],0.924
CS(=O)(=O)O.CS(=O)(=O)O.N=C(N)Nc1ccc(C(=O)Oc2ccc3cc(C(=N)N)ccc3c2)cc1,NF-kB SEAP reporter activity,RAW-Dual [1]; [3],1.01
same,NF-kB SEAP reporter activity,RAW-Dual [1]; [4],1.02
COCCc1ccc(OCC(O)CNC(C)C)cc1.COCCc1ccc(OCC(O)CNC(C)C)cc1.O=C(O)CCC(=O)O (stereo unspecified),NF-kB SEAP reporter activity,RAW-Dual [1]; [4],1.03
COCCc1ccc(OCC(O)CNC(C)C)cc1.COCCc1ccc(OCC(O)CNC(C)C)cc1.O=C(O)CCC(=O)O (stereo unspecified) (library stock concentration (final ~1000-fold dilution): 10 mM),NF-kB SEAP reporter activity,RAW-Dual [2]; agonist: LPS (TLR4) 0.1 ug/mL,1.32
same,NF-kB SEAP reporter activity,RAW-Dual [2]; [5],0.801
same,NF-kB SEAP reporter activity,RAW-Dual [2]; [6],0.839
same,NF-kB SEAP reporter activity,RAW-Dual [2]; [7],0.868
NC1(C(=O)NC(CCO)c2ccc(Cl)cc2)CCN(c2ncnc3[nH]ccc23)CC1 (stereo unspecified) (library stock concentration (final ~1000-fold dilution): 10 mM),NF-kB SEAP reporter activity,RAW-Dual [2]; agonist: LPS (TLR4) 0.1 ug/mL,0.9
same,NF-kB SEAP reporter activity,RAW-Dual [2]; [5],1.06
same,NF-kB SEAP reporter activity,RAW-Dual [2]; [6],0.974
same,NF-kB SEAP reporter activity,RAW-Dual [2]; [7],0.723
NC1(C(=O)NC(CCO)c2ccc(Cl)cc2)CCN(c2ncnc3[nH]ccc23)CC1 (stereo unspecified),NF-kB SEAP reporter activity,RAW-Dual [1]; [3],0.829
same,NF-kB SEAP reporter activity,RAW-Dual [1]; [4],0.793
O=C1N=C(O)CN1N=Cc1ccc(-c2ccc([N+](=O)[O-])cc2)o1,NF-kB SEAP reporter activity,RAW-Dual [1]; [4],1.03
O=C1N=C(O)CN1N=Cc1ccc(-c2ccc([N+](=O)[O-])cc2)o1 (library stock concentration (final ~1000-fold dilution): 10 mM),NF-kB SEAP reporter activity,RAW-Dual [2]; agonist: LPS (TLR4) 0.1 ug/mL,1.06
same,NF-kB SEAP reporter activity,RAW-Dual [2]; [5],0.843
same,NF-kB SEAP reporter activity,RAW-Dual [2]; [6],0.877
same,NF-kB SEAP reporter activity,RAW-Dual [2]; [7],0.756
CN1CCN(Cc2ccc(-c3cnc4[nH]cc(-c5ccc6[nH]ccc6c5)c4c3)cc2)CC1,NF-kB SEAP reporter activity,RAW-Dual [1]; [3],0.132
same,NF-kB SEAP reporter activity,RAW-Dual [1]; [4],0.242
CN1CCN(Cc2ccc(-c3cnc4[nH]cc(-c5ccc6[nH]ccc6c5)c4c3)cc2)CC1 (library stock concentration (final ~1000-fold dilution): 10 mM),NF-kB SEAP reporter activity,RAW-Dual [2]; agonist: LPS (TLR4) 0.1 ug/mL,0.216
same,NF-kB SEAP reporter activity,RAW-Dual [2]; [5],0.181
same,NF-kB SEAP reporter activity,RAW-Dual [2]; [6],0.0629
same,NF-kB SEAP reporter activity,RAW-Dual [2]; [7],0.138
COC(=O)Nc1ccc(-c2nc(N3CCOCC3)c3cnn(C4CCN(C(=O)OC)CC4)c3n2)cc1,NF-kB SEAP reporter activity,RAW-Dual [1]; [3],0.976
same,NF-kB SEAP reporter activity,RAW-Dual [1]; [4],0.895
c1cncc(CN2CCC(n3ncc4c(N5CCOCC5)nc(-c5ccc6[nH]ccc6c5)nc43)CC2)c1 (library stock concentration (final ~1000-fold dilution): 10 mM),NF-kB SEAP reporter activity,RAW-Dual [2]; agonist: LPS (TLR4) 0.1 ug/mL,2.91
same,NF-kB SEAP reporter activity,RAW-Dual [2]; [5],0.951
same,NF-kB SEAP reporter activity,RAW-Dual [2]; [6],1.44
same,NF-kB SEAP reporter activity,RAW-Dual [2]; [7],0.777
c1cncc(CN2CCC(n3ncc4c(N5CCOCC5)nc(-c5ccc6[nH]ccc6c5)nc43)CC2)c1,NF-kB SEAP reporter activity,RAW-Dual [1]; [3],0.96
same,NF-kB SEAP reporter activity,RAW-Dual [1]; [4],0.899
COC(=O)Nc1ccc(-c2nc(N3CCOCC3)c3cnn(C4CCN(C(=O)OC)CC4)c3n2)cc1 (library stock concentration (final ~1000-fold dilution): 10 mM),NF-kB SEAP reporter activity,RAW-Dual [2]; agonist: LPS (TLR4) 0.1 ug/mL,0.888
same,NF-kB SEAP reporter activity,RAW-Dual [2]; [5],0.912
same,NF-kB SEAP reporter activity,RAW-Dual [2]; [6],0.867
same,NF-kB SEAP reporter activity,RAW-Dual [2]; [7],0.873
